Assay outcomes deposited in PubChem by several laboratories.
Only some compounds are listed: those with a hit (about 4.6% of all), similar ones and a draw of the others.
tim23-1 inh = inhibits growth of tim23-1 mutant yeast; S. cerevisiae tim23-1 growth, BacTiter-Glo luminescence, 24 h; inhibition, % at 20 µM; actives 1.3% (n = 330,000);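 active means growth inhibition of the mutant yeast at or above 50%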;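 further: temperature-sensitive mutant grown at 25 °C; plate controls were DMSO-treated mutant yeast for no effect and medium wells lacking yeast for full effect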
TIM10 inh = inhibits growth of TIM10 yeast strain; inhibition, % at 10 µM; S. cerevisiae TIM10 strain growth, BacTiter-Glo luminescence, 24 h; AID 463195; actives 1.4% (n = 330,000);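 active means inhibition of 40% or more at the single tested concentration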;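 further: wild-type TIM10 isogenic control strain grown at permissive 25 °C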
tim10-1 inh = growth inhibitors of tim10-1 mutant yeast. S. cerevisiae tim10-1 ts strain growth, BacTiter-Glo, 24 h. actives 2.2% (n = 330,000). inhibition, % at 20 µM. AID 463190;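 active means inhibition of at least 40%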;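 further: mutant grown at 25 °C; 0% = DMSO wells with yeast and 100% = wells holding no yeast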
PfHsp90 set2 = reduces growth (ATP signal) of yeast expressing P. falciparum Hsp90. S. cerevisiae expressing PfHsp90, BacTiter-Glo ATP, 48 h; yeast lacking PDR1 and PDR3 efflux regulators. inhibition, % at 9.4 µM. actives 0.32% (n = 310,000). AID 504621;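 active means every replicate shows inhibition above about 80%, whatever the replicate mean, limit read from the data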;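 further: 0% = DMSO neutral controls and 100% = 20 µM radicicol positive controls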
V-ATPase pHluor = alters yeast V-ATPase proton transport. AID 504577. response, % at 10 µM. S. cerevisiae, pHLuorin cytosolic pH fluorescence. actives 0.37% (n = 350,000); in the data active means response mostly above about 7.3%, no sharp cut-off; inactive means mostly below about 5.4%; further: actives read high
SKKanGAS inh = inhibitors of SKKanGAS S. pyogenes growth in kanamycin (SK-promoter or general growth effect). actives 1.3% (n = 300,000). BacTiter-Glo, 6 h. AID 1662. inhibition, % at 7.5 µM;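 active means mean replicate score, as percent of positive control median, at least 50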;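 further: strain carries kanamycin resistance gene driven by streptokinase promoter and grows in 40 µg/ml kanamycin; loss of luminescence reflects streptokinase promoter inhibition or plain growth inhibition; 0% = median of DMSO wells and 100% = positive control at its reference dose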
tim10-1 confirm = confirmation of tim10-1 mutant yeast growth inhibitors; actives 56% (n = 7,400); shares compounds with tim10-1 inh; S. cerevisiae tim10-1 ts strain growth, BacTiter-Glo, 24 h; inhibition, % at 20 µM;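 active means inhibition of yeast growth at or above a set limit in either of two repeat tests at 20 µM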;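 further: tim10-1 mutant grown at permissive 25 °C to find synthetic lethal compounds; 0% = DMSO yeast wells and 100% = medium wells without yeast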
tim10 confirm = confirmation of TIM10 yeast growth inhibitors | shares compounds with TIM10 inh | S. cerevisiae tim10 strain growth, BacTiter-Glo luminescence, 24 h | inhibition, % at 10 µM | actives 63% (n = 4,600) | AID 463215;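 active means inhibition of yeast growth at or above a set limit in either of two replicates at 10 µM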;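 further: this counterscreen used the strain with wild-type TIM10; 0% = yeast with DMSO and 100% = medium wells lacking yeast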
tim23-1 confirm = tim23-1 yeast growth inhibition, confirmed | shares compounds with tim23-1 inh | S. cerevisiae tim23-1 growth, BacTiter-Glo luminescence, 24 h | inhibition, % at 20 µM | actives 83% (n = 4,400) | AID 463218;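 active means inhibition above about 39% in either of two replicate wells at 20 µM, limit read from the data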;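 further: temperature-sensitive tim23-1 mutant grown at 25 °C; 0% = DMSO wells with yeast and 100% = medium wells without yeast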
The depositor's hits bear a star; . = not tested or not shown.

SMILES | tim23-1 inh | TIM10 inh | tim10-1 inh | PfHsp90 set2 | V-ATPase pHluor | SKKanGAS inh | tim10-1 confirm | tim10 confirm | tim23-1 confirm
COc1ccc(OCc2cc(/C=N\NC(=O)c3ccccc3)ccc2OC)cc1 | 52* | 34 | 49* | -5 | -3 | 8 | 31 | . | 45*
O=C(Nc1ccc(OC(F)F)c(Cl)c1)C(c1ccccc1)c1ccccc1 | 27 | 35 | 18 | 11 | 5 | 14 | . | . | .
O=C1C=CC(=O)N1N(c1ccccc1)c1ccccc1 | 55* | 54* | 65* | 96* | 0 | 3 | 67* | 61* | 47*
N/C(=N\OC(=O)c1ccc(Cl)cc1Cl)c1ccccc1 | 82* | 87* | 62* | -4 | -1 | 16 | 55* | 84* | 78*
N=C(CC1CC(=O)NC(=O)C1)C1=C(O)CCCC1=O | -10 | 5 | -21 | -14 | -3 | -2 | . | . | .
COC(=O)c1ccccc1-c1ccc(C(c2c(C)[nH][nH]c2=O)c2c(C)[nH][nH]c2=O)o1 | 54* | 46* | 56* | 42 | 1 | 1 | 36* | 36* | 48*
S=c1[nH]nc(C2CCCCC2)n1/N=C/C=C/c1ccccc1 | 57* | 39 | 54* | -21 | . | 4 | 31 | . | 37
CCN1C(=O)/C(=C\N(C(C)=O)c2ccccc2)OC1=S | 70* | 61* | 49* | -8 | -2 | -3 | 57* | 58* | 57*
COc1ccccc1OC(C)C(=O)N(Cc1ccco1)C1CCS(=O)(=O)C1 (stereo not drawn) | 6 | -4 | -2 | -5 | 0 | 1 | . | . | .
CC[C@@]1(C(=O)OC)N[C@H](CN(C)C(=O)Nc2ccc(OC)cc2)[C@@H]2C(=O)N(Cc3ccccc3)C(=O)[C@@H]21 | -6 | 6 | 2 | 5 | -1 | . | . | . | .
Nc1nc(N)c(Br)c(Nc2ccc(Cl)c(Cl)c2)n1 | . | . | . | . | 0 | . | . | . | .
N/C(=N\OC(=O)c1ccc(Cl)cc1Cl)c1cccnc1 | 52* | 51* | 58* | . | -1 | 8 | 55* | 36* | 42*
CS(=O)(=O)c1ccc(Cl)c(NC(=O)c2ccc(-n3cncn3)c([N+](=O)[O-])c2)c1 | . | . | . | . | -2 | . | . | . | .
[2H]C([2H])(CCOS(N)(=O)=O)c1ccccc1 | -2 | 2 | 10 | 6 | 0 | -7 | . | . | .
Cc1cc(=O)[nH]c(SCC(=O)C23CC4CC(CC(C4)C2)C3)c1C#N | 74* | 73* | 66* | 23 | 1 | 0 | 60* | 59* | 49*
NNc1nc(-c2ccccc2)cc(-c2ccc(Br)cc2)n1 | 55* | 39 | 55* | 16 | 4 | 46 | 50* | . | 58*
O=C(Nc1cccc(S(=O)(=O)N2CCOCC2)c1)C1COc2ccccc2O1 (stereo not drawn) | 30 | 23 | 23 | -13 | -1 | . | . | . | .
Cc1cccc(/C(N)=N/OC(=O)C23CC4CC(CC(C4)C2)C3)c1 | 68* | 80* | 55* | -19 | 4 | 0 | 57* | 5 | 66*
N/C(Cc1cccs1)=N\OC(=O)COc1ccc(Br)cc1Cl | 68* | 38 | 58* | 13 | 0 | 22 | 59* | . | 87*
N#C/C(=C\c1ccc(N2CCOCC2)c([N+](=O)[O-])c1)c1nc2ccccc2[nH]1 | 24 | 25 | 9 | 4 | -3 | 6 | . | . | .
N/C(=N\OC(=O)c1ccc(F)cc1)c1ccccc1 | 73* | 63* | 68* | -3 | -2 | 5 | 64* | 61* | 76*
CNC(=O)c1cc2c(=O)n3cccc(C)c3nc2n(C(C)C)c1=N | 16 | -10 | -3 | . | -15 | -1 | . | . | .
c1csc(CNc2nc(-c3cccs3)nc3ccccc23)c1 | 57* | 42* | 51* | -8 | -2 | 6 | 44* | 10 | 52*
C[C@@H]1CN([C@@H](C)CO)C(=O)CCCn2nncc2CO[C@@H]1CN(C)S(=O)(=O)c1ccc(Oc2ccccc2)nc1 | . | . | . | . | -1 | . | . | . | .
O=C(/C=C\c1ccccc1OC(=O)c1ccccc1F)c1cc2ccccc2o1 | 59* | 48* | 55* | -26 | 5 | -6 | 34* | 23 | 50*
SMILES | tim23-1 inh | TIM10 inh | tim10-1 inh | PfHsp90 set2 | V-ATPase pHluor | SKKanGAS inh | tim10-1 confirm | tim10 confirm | tim23-1 confirm
Oc1c(Br)cc(Br)cc1/C=N/c1nc2c(s1)CCCC2 | 76* | 42* | 53* | 74 | 0 | 51* | 28 | 30 | 91*
Clc1ccc(-n2nnnc2-c2cnc3ccc(Cl)cc3c2-c2ccccc2)cc1 | 38 | 1 | -24 | 6 | -2 | 27 | . | . | .
Cc1ccc(SCc2cn3cc(Cl)ccc3n2)cc1 | 21 | 22 | 18 | -33 | -1 | 0 | . | . | .
N#Cc1nc(-c2ccc(F)cc2)oc1NCc1cccc2c1OCO2 | 22 | 12 | 1 | -115 | 0 | 0 | . | . | .
Cc1cc(Br)cc(C=Nc2ccc(N3CCOCC3)cc2)c1O | 38 | -2 | 22 | 6 | -2 | 11 | . | . | .
CCC(CC)c1nnc(NC(=O)C2=NNC(=O)CC2)s1 | 13 | -10 | -7 | 2 | 2 | -5 | . | . | .
Cc1ccc(C(=O)OCn2ncc(Cl)c(Cl)c2=O)cc1 | 79* | 72* | 75* | 96* | 2 | 7 | 78* | 70* | 71*
Cc1cc(C)c2c(N)c(S(=O)c3ccc(C(C)(C)C)cc3)sc2n1 (stereo not drawn) | 60* | 35 | 63* | -5 | 0 | 0 | 44* | . | 62*
Cc1c(S(=O)(=O)Nc2ccc(Oc3ccccc3)cc2)c(=O)n(C)c(=O)n1C | 3 | 16 | 2 | 0 | 1 | 5 | . | . | .
CCN(Cc1ccccc1)C(c1ccccn1)c1nnnn1C(C)(C)CC (stereo not drawn) | 66* | 52* | 42* | -1 | 3 | -3 | 47* | 51* | 55*
COCCSc1ccccc1C(=O)NCc1cccnc1 | -13 | 2 | -11 | -68 | -1 | 5 | . | . | .
O=C1C(Cl)=C(Nc2ccccc2)C(=O)c2ccccc21 | . | . | . | 2 | 0 | -10 | . | . | .
Cc1cccc(-n2cc(-c3ccccc3)[nH]c2=S)c1 | 51* | 20 | 46* | -7 | 2 | -6 | 18 | . | 49*
CCOC(=O)c1[nH]c(C=O)c(C(=O)OCC)c1C | 76* | 67* | 60* | -12 | -3 | 1 | 50* | 55* | 80*
Cc1oc2c(c1C(=O)N1CCC(C)CC1)C(=O)c1ccccc1C2=O | 74* | 45* | 52* | . | . | 14 | 43* | 40* | 67*
O=C(NC(=S)Nc1ccc(Cc2ccncc2)cc1)c1ccccc1F | 41 | 14 | 27 | 17 | -2 | 12 | . | . | .
COc1ccccc1C(CNC(=O)CCNS(=O)(=O)c1ccc(Br)cc1)N1CCCC1 (stereo not drawn) | . | . | . | 9 | -4 | . | . | . | .
